# Data reported in PubChem BioAssay (NCATS).
# Values joined by “and” are separate entries in the source; they are usually repeats but may differ in a detail not shown here. Identical values can stand only once. Inconclusive results are not listed. Where a call stands in place of a potency, no number is given. Active and inactive are the calls of the source. Unless noted, calls come from the whole dose curve; as a rule, active = well fitted curve in the direction sought with a large enough effect; inconclusive = small, poorly fitted or top-dose-only effect, or another doubt; inactive = no such curve, though single readings can be large; an effect the other way counts as inactive or inconclusive.
# Key:
# [1] = molecular target: Alpha-galactosidase A (Homo sapiens) (UniProt P06280); experiment: Counterscreen for Glucocerebrosidase Inhibitors: qHTS Assay for Human alpha-Galactosidase at pH 4.5 (AID 992)
# Procedure, shortened: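 Human enzyme (2 nM) with 80 uM 4-methylumbelliferyl alpha-D-galactopyranoside in 50 mM citric acid, 0.005% Tween-20, pH 4.5, 20 min at room temperature. Compounds 0.7 nM–77 uM; fluorescence Ex 365/Em 440 after pH 10 stop; AC50 from Hill fits.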
# [2] = molecular target: alpha-glucosidase (Oryza sativa, rice) (UniProt Q653V4); experiment: Counterscreen for Glucocerebrosidase Inhibitors: qHTS Assay for Rice alpha-Glucosidase at pH 5.0 (AID 997)
# Procedure, shortened: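 Rice alpha-glucosidase (4 nM final) with 400 uM 4-methylumbelliferyl-alpha-D-glucopyranoside in citrate buffer pH 5.0, 20 min at room temperature, stopped at pH 10; fluorescence 365/440 nm, compounds 0.7 nM–77 uM, AC50 from Hill fits.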
# [3] = Validation of Assay for Modulators of Lamin A Splicing (AID 1459; active = well fitted curve in the direction sought with a large enough effect in the signal ratio; the % refers to the signal ratio;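 note: cells exposed to compound for two days before reading; ratio rise marks activators and ratio drop marks inhibitors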)
# Procedure, shortened: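 Splicing correction is reported by an EGFP-containing lamin A minigene in stably transfected S3 HeLa cells, while DsRed2 controls for viability and nonspecific signal. Cells are exposed to compounds for 48 hrs before the GFP over RFP ratio is taken.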
# [4] = qHTS Assay for Lipid Storage Modulators (AID 1519; calls by dose curve); conditions: Drosophila S3 cells, BODIPY lipid droplet/cell ratio, laser cytometry, cells loaded with oleic acid
# Procedure, shortened: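 Cells seeded at 5,000 per well were treated with compounds over a concentration series and loaded with oleic acid (400 uM, as added). Lipid droplet fluorescence (488 nm excitation, 500-530 nm channel) was read by laser-scanning cytometry and normalized to 20 uM Triacsin C.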
# [5] = molecular target: DNA repair nuclease/redox regulator APEX1 (Homo sapiens) (UniProt P27695); experiment: qHTS Validation Assay for Inhibitors of the Human Apurinic/apyrimidinic Endonuclease 1 (APE1) (AID 1705;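 note: TAMRA fluorescence gain over two minutes as APE1 cuts a quenched THF abasic duplex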)
# Procedure, shortened: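 Endonuclease activity of human APE1 is followed as dequenching when the enzyme incises a tetrahydrofuran abasic site in a short duplex labelled 5'-TAMRA/3'-BHQ-2 (50 nM final), after 15 min enzyme–compound preincubation at room temperature.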
# [6] = Counterscreen for APE1 Inhibitors: Fluorescent Dye Displacement Validation Assay (AID 1707)
# Procedure, shortened: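 Thiazole Orange (250 nM) bound to 50 nM TAMRA-labelled dsDNA with tetrahydrofuran abasic site; displacement by DNA-binding compounds lowers fluorescence. Buffer 50 mM Tris-HCl pH 7.5, 50 mM NaCl, 2 mM MgCl2, 0.01% Tween-20; endpoint read at 480/540 nm.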
# [7] = molecular target: Endonuclease 4 (Escherichia coli (strain K12)) (UniProt P0A6C1); experiment: Counterscreen for APE1 Inhibitors: qHTS Validation Assay for Inhibitors of Endonuclease IV (AID 1708)
# Procedure, shortened: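 qHTS concentration-response format; LOPAC1280 tested under APE1-screen conditions. 2 nM enzyme, 15 min compound preincubation at RT, then 50 nM TAMRA/BHQ-2 abasic substrate; kinetic fluorescence read, three reads at 60 s intervals.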
# [8] = qHTS for differential inhibitors of proliferation of Plasmodium falciparum line 7G8 (AID 1815);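 note: parasite growth measured after three days of incubation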; note: potency is the fitted concentration of half-maximal effect
# [9] = qHTS for differential inhibitors of proliferation of Plasmodium falciparum line GB4 (AID 1816); conditions: Potency: Plasmodium falciparum GB4 proliferation inhibition;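 note: parasite growth measured after 72 h incubation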; note: potency is the fitted concentration of half-maximal effect
# [10] = qHTS for differential inhibitors of proliferation of Plasmodium falciparum line 3D7 (AID 1876); note: potency is the fitted concentration of half-maximal effect
# [11] = measured here: cell count channel max response
# [12] = measured here: lipid channel max response
# Chain of Alpha-galactosidase A (Homo sapiens) (P06280 whole entry, looked up): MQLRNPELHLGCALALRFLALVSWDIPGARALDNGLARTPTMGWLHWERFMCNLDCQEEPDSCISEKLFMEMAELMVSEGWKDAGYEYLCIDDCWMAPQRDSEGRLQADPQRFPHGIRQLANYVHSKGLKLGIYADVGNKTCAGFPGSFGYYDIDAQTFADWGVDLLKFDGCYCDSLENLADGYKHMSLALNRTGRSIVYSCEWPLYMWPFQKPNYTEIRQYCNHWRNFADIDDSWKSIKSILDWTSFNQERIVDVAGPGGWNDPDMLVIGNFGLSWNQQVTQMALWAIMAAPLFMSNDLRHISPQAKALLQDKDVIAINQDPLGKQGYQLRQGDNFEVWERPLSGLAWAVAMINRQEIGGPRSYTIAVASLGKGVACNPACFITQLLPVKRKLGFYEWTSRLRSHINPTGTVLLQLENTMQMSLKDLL
# Chain of DNA repair nuclease/redox regulator APEX1 (Homo sapiens) (P27695 whole entry, looked up): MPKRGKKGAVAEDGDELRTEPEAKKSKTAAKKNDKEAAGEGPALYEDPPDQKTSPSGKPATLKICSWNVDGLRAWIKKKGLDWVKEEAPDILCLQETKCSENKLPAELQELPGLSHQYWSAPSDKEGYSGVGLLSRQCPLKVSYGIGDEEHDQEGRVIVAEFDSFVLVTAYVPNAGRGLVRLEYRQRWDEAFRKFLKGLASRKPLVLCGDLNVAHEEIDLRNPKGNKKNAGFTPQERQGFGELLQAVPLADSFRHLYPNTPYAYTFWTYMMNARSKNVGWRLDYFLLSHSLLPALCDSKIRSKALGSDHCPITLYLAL
Compound,outcome [1],outcome [2],outcome [3],"activity change, negative = inhibition ([4]; at 57.5 µM (top of the series))","max response [4, 11]","max response [4, 12]",Potency [5],Potency [6],Potency [7],Potency [8],Potency [9],Potency [10],"activity change, negative = inhibition ([4]; at 25.7 µM (top of the series))"
O=C(O)/C=C/c1ccc(O)c(O)c1,inactive,inactive,inactive,3.74% (inactive) and 0.322% (inactive),0.683% and 6.48%,7.03% and 6.69%,inactive,inactive,inactive,inactive,inactive,inactive,–
CC(=O)NCCc1c[nH]c2ccc(O)cc12,inactive,inactive,inactive,10.9% (inactive),15.4%,28.6%,inactive,inactive,inactive,inactive,inactive,inactive,–
NCCS(=O)O,inactive,–,inactive,-6.29% (inactive) and 1.76% (inactive),-10.2% and 4.71%,-16.1% and 6.07%,inactive,inactive,inactive,inactive,inactive,inactive,–
COc1ccccc1N1CCN(CCCCNC(=O)c2ccc3ccccc3c2)CC1,inactive,inactive,inactive,–,1.63%,1.88%,inactive,inactive,inactive,7.08 µM (active),10 µM (active),2 µM (active),0.195% (inactive)
Oc1ccc(Cn2cc[nH]c2=S)cc1,inactive,inactive,inactive,-3.19% (inactive),-28.3%,-29.9%,inactive,inactive,inactive,inactive,inactive,inactive,–
O=C(O)[C@H]1NCCC[C@H]1C(=O)O,–,–,inactive,-1.57% (inactive),-48.8%,-48.9%,inactive,inactive,inactive,inactive,inactive,inactive,–
CC(N)=O,inactive,inactive,inactive,-0.907% (inactive),-17.4%,-17.3%,inactive,inactive,inactive,inactive,inactive,inactive,–
N[C@H](C(=O)O)[C@H](O)C(=O)O,inactive,inactive,inactive,1.02% (inactive),-11.9%,-6.36%,inactive,inactive,inactive,inactive,inactive,inactive,–
Cn1c(=O)c2c(nc(/C=C/c3cccc(Cl)c3)n2C)n(C)c1=O,–,–,inactive,-4.15% (inactive),-60.2%,-62%,inactive,inactive,inactive,10 µM (active),–,–,–
NC(N)=[N+]1CCc2ccccc2C1,inactive,inactive,inactive,1.3% (inactive),6.74%,-12.8%,inactive,inactive,inactive,inactive,inactive,inactive,–
C=CCN1CCc2cc(O)c(O)cc2C(c2ccccc2)C1 (centres undefined),–,–,inactive,0.997% (inactive),-6.45%,-5.19%,inactive,inactive,inactive,11.2 µM (active),12.6 µM (active),–,–
C[C@H](O)C(=O)C1=Nc2c(nc(N)[nH]c2=O)NC1,inactive,inactive,inactive,3.44% (inactive),8.97%,8.64%,inactive,inactive,inactive,inactive,inactive,inactive,–
N[C@@H](CS(=O)O)C(=O)O,inactive,inactive,inactive,4.63% (inactive) and 1.31% (inactive),10.5% and -12.6%,17.1% and -9.76%,inactive,inactive,inactive,inactive,inactive,inactive,–
COc1ccc(C(=O)NCc2cccnc2)cc1C(=O)NCc1cccnc1,inactive,inactive,inactive,1.17% (inactive),-2.62% and -3.84%,-2.28% and -1.65%,inactive,inactive,inactive,–,inactive,inactive,1.2% (inactive)
C[C@@H](NCCc1ccc(O)cc1)[C@@H](O)c1ccc(O)cc1,–,–,inactive,1.71% (inactive),-16.7%,-23.8%,inactive,inactive,inactive,inactive,inactive,inactive,–
Cc1nc(N=Nc2ccc(S(=O)(=O)O)cc2S(=O)(=O)O)c(COP(=O)(O)O)c(C=O)c1O,inactive,inactive,inactive,0.0773% (inactive) and 2.25% (inactive),-1.61% and 6.03%,-3.14% and 17.5%,inactive,inactive,inactive,inactive,inactive,inactive,–
O=c1[nH]c(=O)c2nc3ccccc3nc2[nH]1,inactive,–,inactive,-0.305% (inactive),-11.1%,-9.17%,inactive,inactive,inactive,–,inactive,–,–
CNc1cc(NS(=O)(=O)c2ccc(N)cc2)nc(NC)n1,inactive,inactive,inactive,0.422% (inactive),-14.7%,-14.3%,inactive,inactive,–,inactive,inactive,inactive,–
NC(N)=NC(N)=Nc1cccc(Cl)c1,inactive,–,inactive,3.33% (inactive) and -0.622% (inactive),13.6% and -27.3%,18.7% and -27.9%,inactive,inactive,inactive,–,–,11.2 µM (active),–
